From the supplement of paper PMC11732987, “Enantioselective OTUD7B fragment discovery through chemoproteomics screening and high-throughput optimisation” (Communications Chemistry, 2025)

Tests used:
Assay in all cases: log2 ratio of Biotin-Ahx-Ub-VS probe labelling (fragment/DMSO); higher = less target engagement (more negative = stronger competition), active = hit call of the paper (q ≤ 0.05, log2 ratio ≤ -1)
Conditions in all cases: compound concentration: 200 uM; treatment time: 3 h
OTUD6B = molecular target: T1, OTUD6B (UniProt Q8N6M0)
T1 sequence (whole entry): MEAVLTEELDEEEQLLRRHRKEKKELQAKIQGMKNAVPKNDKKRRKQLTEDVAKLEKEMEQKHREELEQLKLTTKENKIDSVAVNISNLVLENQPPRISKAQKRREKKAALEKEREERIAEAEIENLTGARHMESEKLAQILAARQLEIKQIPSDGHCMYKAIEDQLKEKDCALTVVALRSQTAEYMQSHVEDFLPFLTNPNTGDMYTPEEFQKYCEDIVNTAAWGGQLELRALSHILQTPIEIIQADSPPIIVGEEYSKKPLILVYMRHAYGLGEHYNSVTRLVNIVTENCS
Outline: (§1)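 HEK293T lysate (495 µg per sample, in Tris/CHAPS/IGEPAL buffer with protease inhibitors) was treated in triplicate with fragment at 200 µM or with DMSO for 3 h. It was then treated with Biotin-Ahx-Ub-VS (0.5 µM final) for 1 h. Labelled DUBs were NeutrAvidin-enriched, digested with LysC and trypsin, and run by diaPASEF LC-MS/MS. Spectronaut label-free quantities were global-median-normalised. Values are average log2 ratios fragment/DMSO by unpaired t-test, using proteins with ≥2 unique peptides.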

OTUD7B = molecular target: T2, OTUD7B (UniProt Q6GQQ9)
T2 sequence (whole entry): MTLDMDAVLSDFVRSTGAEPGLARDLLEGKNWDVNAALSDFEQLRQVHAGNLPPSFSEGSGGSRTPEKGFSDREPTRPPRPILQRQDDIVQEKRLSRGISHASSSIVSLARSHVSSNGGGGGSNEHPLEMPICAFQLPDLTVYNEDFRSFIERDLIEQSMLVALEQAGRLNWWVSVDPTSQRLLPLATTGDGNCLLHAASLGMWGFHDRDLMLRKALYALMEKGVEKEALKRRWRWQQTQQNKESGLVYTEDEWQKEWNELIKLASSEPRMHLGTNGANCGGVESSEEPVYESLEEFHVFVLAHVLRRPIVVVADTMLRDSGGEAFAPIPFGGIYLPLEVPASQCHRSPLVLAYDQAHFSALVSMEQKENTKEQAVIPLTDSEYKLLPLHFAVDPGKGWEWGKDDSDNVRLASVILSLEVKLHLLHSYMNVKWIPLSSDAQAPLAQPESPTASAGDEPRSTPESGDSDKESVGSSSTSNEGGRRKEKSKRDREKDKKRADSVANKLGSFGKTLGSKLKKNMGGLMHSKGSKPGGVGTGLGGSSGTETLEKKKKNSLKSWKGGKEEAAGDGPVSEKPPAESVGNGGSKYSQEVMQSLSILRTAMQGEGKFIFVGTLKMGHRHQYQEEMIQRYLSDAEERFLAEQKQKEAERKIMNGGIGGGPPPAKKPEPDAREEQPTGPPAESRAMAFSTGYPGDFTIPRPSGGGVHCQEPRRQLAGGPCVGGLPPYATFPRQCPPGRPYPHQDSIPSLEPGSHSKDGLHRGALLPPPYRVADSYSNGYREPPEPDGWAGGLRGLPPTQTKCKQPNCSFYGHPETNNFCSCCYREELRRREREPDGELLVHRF
Outline: as §1

PRPF8 = PRPF8 (UniProt Q6P2Q9)
Outline: as §1

PSMD7 = molecular target: T3, PSMD7 (UniProt P51665)
T3 sequence (whole entry): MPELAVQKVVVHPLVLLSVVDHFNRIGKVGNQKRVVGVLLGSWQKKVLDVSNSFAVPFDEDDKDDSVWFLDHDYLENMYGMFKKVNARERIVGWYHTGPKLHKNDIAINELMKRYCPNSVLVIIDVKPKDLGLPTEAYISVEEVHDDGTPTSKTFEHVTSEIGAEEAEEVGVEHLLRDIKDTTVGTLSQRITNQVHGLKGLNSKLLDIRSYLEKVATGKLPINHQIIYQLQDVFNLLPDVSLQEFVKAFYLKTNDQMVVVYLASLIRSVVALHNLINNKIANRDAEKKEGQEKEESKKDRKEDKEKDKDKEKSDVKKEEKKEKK
Outline: as §1

UCHL1 = UCHL1 (UniProt P09936)
UCHL1, sequence (P09936 whole entry, looked up): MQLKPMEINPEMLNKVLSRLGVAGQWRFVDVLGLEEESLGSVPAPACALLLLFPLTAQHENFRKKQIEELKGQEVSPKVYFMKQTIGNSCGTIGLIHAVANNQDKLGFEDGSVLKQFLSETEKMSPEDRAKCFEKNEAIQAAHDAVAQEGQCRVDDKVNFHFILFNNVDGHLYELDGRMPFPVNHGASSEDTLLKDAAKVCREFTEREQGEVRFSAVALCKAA
Outline: as §1

UCHL3 = molecular target: T4, UCHL3 (UniProt P15374)
T4 sequence (whole entry): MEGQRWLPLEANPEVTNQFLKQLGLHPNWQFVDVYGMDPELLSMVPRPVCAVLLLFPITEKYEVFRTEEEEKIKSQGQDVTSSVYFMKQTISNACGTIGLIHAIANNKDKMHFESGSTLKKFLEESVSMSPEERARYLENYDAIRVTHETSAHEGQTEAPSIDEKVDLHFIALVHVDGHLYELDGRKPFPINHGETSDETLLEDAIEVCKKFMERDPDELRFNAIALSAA
Outline: as §1

UCHL5 = molecular target: T5, UCHL5 (UniProt Q9Y5K5)
T5 sequence (whole entry): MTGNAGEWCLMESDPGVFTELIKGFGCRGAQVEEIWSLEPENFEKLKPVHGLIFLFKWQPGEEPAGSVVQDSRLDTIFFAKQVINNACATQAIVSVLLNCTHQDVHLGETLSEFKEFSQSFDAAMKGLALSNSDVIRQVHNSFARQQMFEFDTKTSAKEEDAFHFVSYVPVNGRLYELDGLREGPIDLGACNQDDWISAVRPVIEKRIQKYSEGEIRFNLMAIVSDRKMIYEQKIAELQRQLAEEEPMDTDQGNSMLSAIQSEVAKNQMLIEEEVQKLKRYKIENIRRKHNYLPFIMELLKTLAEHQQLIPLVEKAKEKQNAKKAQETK
Outline: as §1

USP10 = USP10 (UniProt Q14694)
USP10, sequence (Q14694 whole entry): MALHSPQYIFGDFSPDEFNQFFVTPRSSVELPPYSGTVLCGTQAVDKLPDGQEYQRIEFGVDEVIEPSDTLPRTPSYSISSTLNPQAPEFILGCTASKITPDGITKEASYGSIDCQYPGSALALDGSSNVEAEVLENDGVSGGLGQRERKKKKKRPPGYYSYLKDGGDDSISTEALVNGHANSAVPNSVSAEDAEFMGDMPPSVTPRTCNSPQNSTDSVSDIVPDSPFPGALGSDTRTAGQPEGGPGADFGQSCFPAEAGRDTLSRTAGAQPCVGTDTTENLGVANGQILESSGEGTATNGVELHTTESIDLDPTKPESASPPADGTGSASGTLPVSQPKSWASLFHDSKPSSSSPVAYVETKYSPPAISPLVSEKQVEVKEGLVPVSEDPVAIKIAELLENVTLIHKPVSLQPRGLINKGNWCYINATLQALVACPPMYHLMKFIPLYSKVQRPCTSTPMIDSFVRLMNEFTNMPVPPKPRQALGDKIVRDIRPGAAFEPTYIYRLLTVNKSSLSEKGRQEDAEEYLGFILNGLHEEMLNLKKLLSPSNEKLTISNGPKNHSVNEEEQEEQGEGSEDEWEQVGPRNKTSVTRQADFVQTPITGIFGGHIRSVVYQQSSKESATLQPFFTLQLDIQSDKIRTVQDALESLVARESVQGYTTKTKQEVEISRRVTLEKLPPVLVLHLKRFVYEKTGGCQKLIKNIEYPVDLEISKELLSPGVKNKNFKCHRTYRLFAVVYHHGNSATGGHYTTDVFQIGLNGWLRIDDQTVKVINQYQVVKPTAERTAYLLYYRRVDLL
Outline: as §1

USP15 = molecular target: T6, USP15 (UniProt Q9Y4E8)
T6 sequence (whole entry): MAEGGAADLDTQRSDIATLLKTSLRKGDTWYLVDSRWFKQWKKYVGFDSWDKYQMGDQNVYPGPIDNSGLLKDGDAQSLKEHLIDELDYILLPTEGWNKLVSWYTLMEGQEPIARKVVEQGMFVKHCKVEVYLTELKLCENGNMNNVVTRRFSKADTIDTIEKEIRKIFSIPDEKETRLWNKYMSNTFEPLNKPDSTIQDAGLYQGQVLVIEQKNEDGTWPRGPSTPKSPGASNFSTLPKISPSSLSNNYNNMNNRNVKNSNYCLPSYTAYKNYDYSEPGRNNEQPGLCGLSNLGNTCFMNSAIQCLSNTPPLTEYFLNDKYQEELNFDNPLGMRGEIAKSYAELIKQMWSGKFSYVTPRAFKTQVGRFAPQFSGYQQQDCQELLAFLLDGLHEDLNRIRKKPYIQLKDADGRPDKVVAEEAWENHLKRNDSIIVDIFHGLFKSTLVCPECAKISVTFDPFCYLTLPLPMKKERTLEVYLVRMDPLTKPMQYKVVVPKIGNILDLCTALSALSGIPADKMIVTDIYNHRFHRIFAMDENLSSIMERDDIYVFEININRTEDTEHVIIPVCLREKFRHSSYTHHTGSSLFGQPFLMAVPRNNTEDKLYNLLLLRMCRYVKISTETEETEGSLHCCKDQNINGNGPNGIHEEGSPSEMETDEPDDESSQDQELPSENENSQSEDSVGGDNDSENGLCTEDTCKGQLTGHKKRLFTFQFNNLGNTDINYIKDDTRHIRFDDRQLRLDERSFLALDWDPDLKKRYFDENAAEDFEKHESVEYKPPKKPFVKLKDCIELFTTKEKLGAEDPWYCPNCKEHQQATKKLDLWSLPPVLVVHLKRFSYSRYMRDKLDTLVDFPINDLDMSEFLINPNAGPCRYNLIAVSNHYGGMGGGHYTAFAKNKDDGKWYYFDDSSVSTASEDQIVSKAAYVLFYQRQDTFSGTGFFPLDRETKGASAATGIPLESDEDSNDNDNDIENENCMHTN
Outline: as §1

USP16 = USP16 (UniProt Q9Y5T5)
USP16, sequence (Q9Y5T5 whole entry, looked up): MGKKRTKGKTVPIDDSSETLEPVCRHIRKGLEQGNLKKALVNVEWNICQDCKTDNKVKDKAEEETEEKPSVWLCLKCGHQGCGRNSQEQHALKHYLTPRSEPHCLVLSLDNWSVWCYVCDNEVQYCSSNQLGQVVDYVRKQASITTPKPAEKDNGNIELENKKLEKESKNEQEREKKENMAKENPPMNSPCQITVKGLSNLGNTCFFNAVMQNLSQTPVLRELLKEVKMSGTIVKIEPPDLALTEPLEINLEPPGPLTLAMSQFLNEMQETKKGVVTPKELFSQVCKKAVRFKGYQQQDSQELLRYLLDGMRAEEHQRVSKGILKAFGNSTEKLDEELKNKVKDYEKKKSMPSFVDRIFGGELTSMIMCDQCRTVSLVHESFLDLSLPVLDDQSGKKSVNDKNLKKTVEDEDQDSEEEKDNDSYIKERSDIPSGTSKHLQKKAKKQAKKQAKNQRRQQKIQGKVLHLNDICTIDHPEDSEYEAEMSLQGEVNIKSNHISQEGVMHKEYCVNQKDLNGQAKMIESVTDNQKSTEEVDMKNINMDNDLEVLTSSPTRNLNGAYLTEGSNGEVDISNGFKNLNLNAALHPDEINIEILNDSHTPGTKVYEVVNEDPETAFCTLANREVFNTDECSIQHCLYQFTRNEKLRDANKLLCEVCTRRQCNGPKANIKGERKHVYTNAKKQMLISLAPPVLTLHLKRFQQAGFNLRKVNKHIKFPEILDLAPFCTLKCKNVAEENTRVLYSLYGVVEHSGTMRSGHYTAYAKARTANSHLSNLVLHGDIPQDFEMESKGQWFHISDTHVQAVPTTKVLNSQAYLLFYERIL
Outline: as §1

Measured: log2 ratio of Biotin-Ahx-Ub-VS probe labelling

CCC(NC(=O)CCl)c1ccc(Cl)cc1 (stereo not given)
active: OTUD7B -1.12 | UCHL1 -1.12
inactive: OTUD6B 0.0691 | PRPF8 0.164 | PSMD7 -0.0211 | UCHL3 0.495 | UCHL5 -0.175 | USP10 -0.0683 | USP15 -0.0837 | USP16 -0.0971
